From PubChem BioAssay
The source made the active and inactive calls. Unless noted, the rule behind the calls is not given here.

How the values were obtained:
[1] = test system: XIP peptide (Xip251-270) binding; experiment: XIP fragment 251-270 binding compounds – biochemical, small-molecule microarray, fluorescence 635/667 nm, 0.1 µg/mL protein, primary screen (AID 1182); conditions: fluorescent protein binding, 635 nm, higher = more signal, called active from +8 up or from −8 down
XIP peptide (Xip251-270) = experiment: compounds binding XIP fragment 251-270 – biochemical, small-molecule microarray, fluorescence 635/667 nm, 0.5 µg/mL protein, primary screen (AID 1183); conditions: fluorescence 635 nm, higher = more signal
[2] = blood-stage malaria parasite viability loss – strain 3D7, DAPI fluorescence, 100 nL, primary screen (AID 1184);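 note: parasites grown inside human red blood cells in medium with human serum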; conditions: P. falciparum 3D7 growth, 3 d, higher = more signal
[3] = molecular target: Homeobox protein Hox-A13 (Mus musculus) (UniProt Q62424); experiment: disruptors of Hoxa13 oligonucleotide interaction – biochemical, fluorescence polarization, labeled oligonucleotide, primary screen (AID 1185); conditions: Hoxa13:DNA binding, 15 min, higher = more signal, called active from +8 up or from −8 down
Sequence of Homeobox protein Hox-A13 (Mus musculus) (Q62424 whole entry, looked up): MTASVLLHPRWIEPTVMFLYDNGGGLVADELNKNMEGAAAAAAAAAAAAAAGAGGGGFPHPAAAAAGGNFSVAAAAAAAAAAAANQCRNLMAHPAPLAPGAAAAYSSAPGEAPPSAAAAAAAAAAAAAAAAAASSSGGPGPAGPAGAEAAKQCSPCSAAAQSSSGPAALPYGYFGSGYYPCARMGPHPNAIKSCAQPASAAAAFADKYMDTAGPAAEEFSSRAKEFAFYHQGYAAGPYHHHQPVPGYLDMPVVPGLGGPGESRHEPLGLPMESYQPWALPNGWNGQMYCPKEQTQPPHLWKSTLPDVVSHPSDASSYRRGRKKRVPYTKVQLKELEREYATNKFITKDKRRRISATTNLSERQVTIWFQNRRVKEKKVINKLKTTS

[4] = blockers of DNA damage checkpoint Chk1 activation – imaging, HeLa, hydroxyurea, phospho-Chk1 antibody, percent positive cells, primary screen (AID 1186); conditions: hydroxyurea-induced phospho-Chk1 immunofluorescence imaging, higher = more signal
[5] = blockers of DNA damage checkpoint Chk1 activation – imaging, HeLa, hydroxyurea, phospho-Chk1 nuclear intensity, primary screen (AID 1187); conditions: hydroxyurea-induced phospho-Chk1 immunofluorescence imaging, higher = more signal

Row | Compound | composite z-score [1] | composite z-score (XIP peptide (Xip251-270)) | z-score [2] | z-score [3] | z-score [4] | z-score [5]
1 | CN(C)C(=O)[C@@]1(Cc2ccccc2CN=[N+]=[N-])COC(c2ccc(OCCCO)cc2)=N1 | 0.182 (inactive) | 0.62 | -2.08 | -5.02 (inactive) | -0.439 (inactive) | -0.521 (inactive)
2 | COCCCNC(=O)[C@@H]1c2ccccc2C(=O)N(Cc2ccc(OC(F)(F)F)cc2)[C@H]1c1ccc(CO)cc1 | 0.16 (inactive) | 0.314 | 0.0414 | -3.51 (inactive) | -0.163 (inactive) | -0.368 (inactive)
3 | C=CCOC(=O)[C@H]1[C@@H]2C(=O)O[C@@H](c3ccccc3)[C@@H](c3ccccc3)N2[C@@H](c2ccc(OCCOC(=O)[C@@H]3C[C@@H]4C(=O)N[C@@H](CCCCNC(C)=O)C(=O)N4[C@@H]3c3cccc(OCCO)c3)cc2)[C@]12C(=O)Nc1ccccc12 | 0.785 (inactive) | 0.824 | -1.55 | -0.0913 (inactive) | 0.321 (inactive) | 0.0173 (inactive)
4 | COC(=O)[C@@]1(Cc2ccc(OC)cc2)[C@H]2c3cc(C(=O)N4CCCC4)n(Cc4ccc(C(F)(F)F)nc4)c3C[C@H]2CN1C(=O)c1ccccc1 | 0.143 (inactive) | -0.39 | -1.5 | -5.12 (inactive) | 0.664 (inactive) | 0.712 (inactive)
5 | C=CCNC(=O)[C@H]1[C@@H]2C(=O)O[C@@H](c3ccccc3)[C@@H](c3ccccc3)N2[C@@H](c2ccc(OCCO)cc2)[C@]12C(=O)Nc1ccc(C#CC3(O)CCCCCC3)cc12 | 0.38 (inactive) | 0.821 | -2.09 | -1.83 (inactive) | 0.541 (inactive) | 1.15 (inactive)
6 | COCCOC(=O)N1C(=O)[C@@]2(c3cc(C#Cc4ccc(OC)cc4)ccc31)[C@H](c1ccc(OCCO)cc1)N1[C@H](c3ccccc3)[C@H](c3ccccc3)OC(=O)[C@H]1[C@@H]2C(=O)NC[C@H](O)c1ccccc1 | 0.849 (inactive) | 0.713 | -1.66 | -0.532 (inactive) | 0 (inactive) | -0.0275 (inactive)
7 | C=C(COC)C(=O)CC[C@H](OC(=O)c1cccnc1)c1ccc(OCCO)cc1 | 1.08 (inactive) | 0.447 | -0.711 | -5.58 (inactive) | 0.35 (inactive) | 0.343 (inactive)
8 | COC(=O)[C@]1(CCC(=O)OC(C)(C)C)N=C(c2ccc(OCCCO)cc2)O[C@@H]1c1ccccc1N=[N+]=[N-] | -0.194 (inactive) | 0.633 | -1.98 | -2.21 (inactive) | 0.0989 (inactive) | 0.562 (inactive)
9 | CC(C)(C)N1CC=CC23O[C@@H]4C=CCOC(=O)[C@@H]4[C@H]2C(=O)N(CCO)[C@@H]3C1=O (stereo partly specified) | 0.218 (inactive) | 0.57 | 0.885 | -3.33 (inactive) | 0.121 (inactive) | -0.307 (inactive)
10 | Cc1ccc(N2C(=O)c3ccccc3[C@](C)(C(=O)NCCCN(C)C)[C@@H]2c2ccc(CO)cc2)nc1 | 0.0854 (inactive) | -0.495 | 0.165 | -2.55 (inactive) | -0.229 (inactive) | -0.321 (inactive)
11 | CC(C)=C1C(=O)C(c2ccccc2)=C2CN3C(=O)N(CCc4ccccc4)C(=O)[C@]3(C)[C@H]21 | 0.254 (inactive) | 0.295 | 0.127 | -3.12 (inactive) | -0.0061 (inactive) | 0.467 (inactive)
12 | COc1ccc([Si](C)(C)[C@H]2[C@H](CC(=O)N3Cc4ccccc4C[C@H]3CO)O[C@@]3(C(=O)N(C)c4ccccc43)[C@@H]2C)cc1 | 0.958 (inactive) | 0.808 | -2.63 | -5.59 (inactive) | 0.227 (inactive) | 0.169 (inactive)
13 | O=C1C2C=CC(C(O)c3c(F)cccc3Cl)N(Nc3ccc([N+](=O)[O-])cc3)C2C(=O)N1c1ccccc1 (stereo unspecified) | 1.03 (inactive) | 0.878 | -0.545 | -3.05 (inactive) | 0.982 (inactive) | 1.09 (inactive)
14 | COC(=O)[C@H](Cc1ccc(O)cc1)N[C@@H](/C=C/C1CC1)[C@H](O)Cc1ccccc1 | -0.364 (inactive) | -0.0324 | 1.55 | -5.14 (inactive) | 0.412 (inactive) | 0.0577 (inactive)
15 | [N-]=[N+]=Nc1ccccc1[C@H]1OC(c2ccc(OCCCO)cc2)=N[C@@]1(Cc1ccccc1)C(=O)NCC(O)CO (stereo partly specified) | 0.448 (inactive) | 0.536 | -1.84 | -4.34 (inactive) | 0.0068 (inactive) | 0.251 (inactive)
16 | CC(=O)c1ccc(C(O)C2C=CC3C(=O)N(c4ccccc4)C(=O)C3N2Nc2ccc(C(C)C)cc2)cc1 (stereo unspecified) | 0.248 (inactive) | 0.525 | -1.33 | -2.09 (inactive) | 0.0577 (inactive) | -0.371 (inactive)

Row | Compound | composite z-score [1] | composite z-score (XIP peptide (Xip251-270)) | z-score [2] | z-score [3] | z-score [4] | z-score [5]
17 | CC1CC/C=C\[C@H]2OC34C=CCN(c5ccc6ccccc6c5)C(=O)[C@H]3N(C(C)CO)C(=O)[C@@H]4C2C(=O)O1 (stereo partly specified) | -0.0371 (inactive) | -0.691 | -0.338 | -4.97 (inactive) | 0.0352 (inactive) | -0.228 (inactive)
18 | O=C(NCC(O)CO)[C@@]1(CCS(=O)(=O)c2ccccc2)N=C(c2ccc(OCCCO)cc2)O[C@H]1c1ccccc1 (stereo partly specified) | 2.08 (inactive) | 0.0777 | -2.02 | -4.76 (inactive) | -0.579 (inactive) | -0.282 (inactive)
19 | CC1CC/C=C\[C@H]2OC34C=CCN(CCN5CCOCC5)C(=O)[C@H]3N(CCCO)C(=O)[C@@H]4C2C(=O)O1 (stereo partly specified) | 0.537 (inactive) | -0.868 | -0.246 | -6.46 (inactive) | 0.58 (inactive) | 0.667 (inactive)
20 | COC(=O)C1=CC(CCCO)=CC(c2cccs2)N(Cc2cc3c(cc2Br)OCO3)C=C1C(=O)OC (stereo unspecified) | 1.07 (inactive) | 0.763 | -1.26 | -4.49 (inactive) | 0.132 (inactive) | 0.454 (inactive)
21 | CO[C@H]1O[C@H](CO)[C@@H](OC(=O)Nc2ccccc2)[C@H](OC(=O)Nc2ccccc2)[C@H]1OC(=O)Nc1ccccc1 | 0.142 (inactive) | 0.69 | -2.51 | -6.21 (inactive) | -0.0874 (inactive) | 0.511 (inactive)
22 | COC(=O)[C@@]1(Cc2ccccc2)[C@H]2c3cc(C(=O)N(C)C)n(CCO)c3C[C@H]2CN1C(=O)c1ccccc1 | 1.42 (inactive) | 0.182 | 1.1 | -3.87 (inactive) | 0.736 (inactive) | 0.491 (inactive)
23 | CC(C)=CCCC(C)=CC(O)C1C=CC2C(=O)NC(=O)C2N1Nc1ccc(Cl)cc1Cl (stereo unspecified) | 0.323 (inactive) | 0.171 | 0.812 | -3.59 (inactive) | 1.39 (inactive) | 0.848 (inactive)
24 | CN(C)CCCC[C@@H]1NC(=O)[C@@H]2C[C@H](C(=O)NCCCCCCNC(=O)CS)[C@H](c3ccc(O)cc3)N2C1=O | 0.237 (inactive) | 0.859 | -0.0596 | -1.31 (inactive) | -0.282 (inactive) | -0.405 (inactive)
25 | CN(C)CCCCNC(=O)[C@H]1C[C@H]2C(=O)NCC(=O)N2[C@H]1c1ccc(O)cc1 | 0.372 (inactive) | 0.815 | 0.185 | -4.67 (inactive) | -0.15 (inactive) | -0.186 (inactive)
26 | [N-]=[N+]=Nc1ccccc1[C@@H]1OC(c2ccc(OCCCO)cc2)=N[C@]1(CCS(=O)(=O)c1ccccc1)C(=O)NCC(O)CO (stereo partly specified) | 0.0574 (inactive) | 0.947 | -2.21 | -3.99 (inactive) | 0.0401 (inactive) | 0.225 (inactive)
27 | C=CCN1C(=O)[C@]2(O[C@H](CCn3cc([C@H](O)c4ccccc4)nn3)[C@@H]([Si](C)(C)c3ccc(OC)cc3)[C@@H]2C)c2cc(NC(=O)c3ccc(OC)cc3)ccc21 | 0.586 (inactive) | 0.309 | -2.77 | -4.56 (inactive) | -0.552 (inactive) | 0.0018 (inactive)
28 | O=C(NC1CC1)[C@@H]1c2ccccc2C(=O)N(CC23CC4CC(CC(C4)C2)C3)[C@H]1c1ccc(CO)cc1 | 0.383 (inactive) | 0.686 | -2.22 | -5.05 (inactive) | -0.0001 (inactive) | 0.169 (inactive)
29 | COc1ccc([Si](C)(C)[C@@H]2[C@@H](CC(=O)N3CCC[C@H]3CO)O[C@]3(C(=O)N(Cc4ccc(N5CCOC5=O)cc4)c4ccccc43)[C@H]2C)cc1 | 0.56 (inactive) | 0.727 | 0.309 | -3.21 (inactive) | -1.03 (inactive) | -0.48 (inactive)
30 | CN(C)c1ccc(C(O)C2C=CC3C(=O)N(Cc4ccccc4)C(=O)C3N2n2cnnc2)cc1 (stereo unspecified) | 3 (inactive) | -0.23 | 0.736 | -0.863 (inactive) | -1.39 (inactive) | -1.58 (inactive)
31 | COc1ccccc1CN1C(=O)c2ccccc2[C@](Cc2ccccc2I)(C(=O)NCC(C)C)[C@@H]1c1ccc(CO)cc1 | 0.935 (inactive) | 0.932 | -0.409 | -3.82 (inactive) | -0.287 (inactive) | -0.208 (inactive)
